Assay outcomes: PubChem, National Center for Advancing Translational Sciences (NCATS)
The sample as a whole holds a higher share of hits than the screen did.
Pf Dd2 growth: inhibitors of Plasmodium falciparum Dd2 growth; P. falciparum Dd2 growth, SYBR Green, 72 h; actives 4.3% (n = 120,000); AID 1347417; Potency, µM (top dose mostly 28.9 µM), inactives show at the highest dose activity, negative = inhibition, actives largely listed as inhibitors; active = well fitted inhibition curve with a large enough effect;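 also: plate controls were DMSO vehicle for no effect and reference drug for full effect; nearly all actives have a fitted effect of over 65% in size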
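Readout: SYBR Green fluorescence, 485 nm excitation, 535 nm emission, after ~16 h lysis at 37C. Before that, Dd2-infected red cells (2.5% hematocrit) grew 72 h with compound, 29 uM top final concentration.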
Numbers without * were called inactive; i = inactive; [ ] = dose if it differs, or a comment. Potency is read from the fitted curve at half-maximal effect.

SMILES	Pf Dd2 growth
COc1ccc(F)c(CN2CCCC(O)(CN3CCC(C(N)=O)CC3)C2=O)c1 (stereo unspecified)	-9%
O=C(Nc1ccc(-c2nnc3n2CCCC3)cc1)C1CCC1	7%
O=S(=O)(c1ccccc1Cl)N1CCCC1c1nncn1C1CCCC1 (stereo unspecified)	-25%
O=C1CC(c2ccccc2)N(C(=O)CNS(=O)(=O)c2cccnc2)CCCCCCN1 (stereo unspecified)	i
N#CC1CCN(C(=O)C2(c3ccc(Cl)cc3)CCOCC2)CC1	-5%
C=CCOc1cccc(C(=O)N2CCC(Cc3ccc(OC)cc3)(C(=O)OCC)CC2)c1	i
CN(C)C[C@@H]1CN(c2ccccn2)C[C@H]1NC(=O)Cn1c(=O)oc2ccccc21	-24%
CC(C)CCNc1nc(Nc2ccccc2)c2cnn(C)c2n1	10µM*
Cc1ccc(C(=O)NC2CCN(c3cnn(C)c(=O)c3)CC2)cc1C	-5%
CC(C)c1cc(C(=O)N2CCCC(c3ccccc3)(c3ccccc3)C2)n(C)n1	3.2µM*
Cc1ccc(-c2nc3ccccc3s2)cc1NC(=O)COc1ccccc1	13%
COc1cccc(CNC(=O)c2cc3c(=O)[nH]c(C)cn3n2)c1	i
CCCOCC(=O)N1CCCC(c2cc(N3CCOCC3)nc(C)n2)C1 (stereo unspecified)	7%
Cc1cccc(C)c1OCCCCn1c(C2CC(=O)N(c3ccc(F)cc3)C2)nc2ccccc21 (stereo unspecified)	i
COCC(=O)NC1CCC12CCN(Cc1cccc(OC)c1)CC2 (stereo unspecified)	i
Cc1ccc(N2CCN(C(=O)C3CC(=O)N(c4n[nH]c5cccc(F)c45)C3)CC2)c(C)c1 (stereo unspecified)	i
Cc1cccc(C)c1NC(=O)N1CCC2(CC1)SCC(=O)N2Cc1ccccc1	-7%
Cc1cc(C)cc(NC(=O)N2CCC(OC3CCN(S(C)(=O)=O)CC3)CC2)c1	-6%
CCC1CCCCN1CCNC(=O)c1cc2c(s1)CN(C1CCCC1)C2 (stereo unspecified)	6.3µM*
CC(C)NC(=O)c1ccc(-n2c(-c3ccccc3)cc3c2CCCCC3)cc1	-20%
O=C(NCCc1ccccc1)N1CCCC(c2nc(CCOCC3CC3)no2)C1 (stereo unspecified)	i
O=C(c1ccc2c(c1)OCO2)N1CCN(c2cc(-c3cccs3)[nH]n2)CC1	i
Cc1cc2nc3n(c(=O)c2n1CC(=O)Nc1ccc2c(c1)OCCO2)CCCCC3	-7%
CCOc1ccc(C2Cn3nnc(-c4nc(-c5ccc(OC)c(F)c5)no4)c3CO2)cc1 (stereo unspecified)	i
Cc1cc(C)n(Cc2c(C(=O)NCC34CCC=C3N(C)C(=O)CC4)noc2C)n1 (stereo unspecified)	-13%
SMILES	Pf Dd2 growth
COCC(=O)NC[C@@H]1C=C(C)[C@H](Cc2nnc(-c3cncn3C)o2)C[C@H]1C(C)C	i
CC1=C[C@@H](CN(C)CCN(C)C)[C@H](C(C)C)C[C@H]1Cc1nnc(-c2ccccc2)o1	3.5µM*
COc1ccc(C2(C(=O)NCc3ccc4ccccc4c3)CCOCC2)cc1	-8%
COCCOc1cc(C)c2c(c1C)C[C@H](C(C)C(=O)N1CCCCC1)CC2 (stereo partly specified)	-7%[44.1 µM]
Cc1ccc(NC(=O)Cn2c(=O)oc3cc(S(=O)(=O)N4CCCCC4)ccc32)c(C)c1	-4%
COc1ccc(N2CC(C(=O)NCC(F)F)NC2=O)cc1 (stereo unspecified)	-8%[44.1 µM]
COc1ncccc1CNC[C@H]1Cn2c(-c3ccc(F)cc3)cnc2CO1	25µM*
CNC(=O)CCn1ncc2cc(OCc3ccccc3-c3ccsc3)ccc21	6.3µM*
CN(C1CCCCC1)S(=O)(=O)c1ccc2c(c1)c(=O)c(C(=O)N1CCN(c3ccccc3F)CC1)cn2C	0.89µM*
O=C(O)C1CCc2nnc(C3CCN(C(=O)C4CCCCC4)CC3)n21 (stereo unspecified)	14%
O=C(Nc1cccc(-c2nnc3n2CCCC3)c1)c1ccccc1Cl	5.6µM*
Cc1nc(CN2C(=O)OC3(CCN(Cc4c[nH]c5ccccc45)CC3)C2(C)c2ccccc2)cs1 (stereo unspecified)	-1%
COc1ccccc1N1CCN(C(=O)Cn2cnc3sc(C)c(S(=O)(=O)N4CCC(C)CC4)c3c2=O)CC1	31%
CCn1c(C2CCCNC2)nn(Cc2ccc(C(C)C)cc2)c1=O (stereo unspecified)	-25%
O=C(C1CCOCC1)N1CCC(N2CC3CC(C2)[C@H]2CCCC(=O)N2C3)CC1 (stereo partly specified)	-8%
CCNC(=O)N1Cc2[nH]cnc2C[C@H]1c1nc(-c2ccc(F)c(Cl)c2)no1	i
Cc1ccsc1CN1CCc2nc(N(C)C)[nH]c(=O)c2CC1	-27%[5.79 µM]
CCOc1ccccc1NC(=O)N1CC(C)Oc2ccc(Cl)cc21 (stereo unspecified)	15%
CNC(=O)Nc1ccc(C2(C(=O)NCc3ccco3)CCC2)cc1	1%
CC[C@H]1CN(C(=O)Nc2cccc(OC)c2)CC[C@H]1CC(=O)NCc1cccnc1	1%[44.1 µM]
O=C1c2c(nc(COc3ccc(F)cc3)n2Cc2ccccc2)NCCN1CCOc1ccccc1	5.6µM*
Cc1c(Cl)cccc1-n1ncc(C(=O)N2CCOCC2)c1C1CCN(C(=O)OC(C)(C)C)CC1	-6%
COc1ccccc1CCN1Cc2cc(NC(=O)Cc3cccs3)ccc2OC(C)C1=O (stereo unspecified)	11µM*
O=C(Cn1c(=O)c2c(n1Cc1ccccc1)CN(Cc1ccccc1)CC2)NCc1ccc(F)cc1	i
O=C(NCCc1ccccc1)c1ccc2c(c1)N(Cc1c(F)cccc1Cl)C(=O)CS2	i
SMILES	Pf Dd2 growth
Cc1ccc(C)c(CN2C(=O)C(=O)c3ccccc32)c1	-23%
COc1cccc(OCCCCn2c(-c3ccc(Cl)cc3)nc3ccccc3c2=O)c1	10µM*
O=C(c1ccc(Cl)cc1)N1CCC2(CN[S+](=O)([O-])c3cccnc3O2)C1 (stereo unspecified)	17%
COc1cc(-c2cc(C)c3c(OC)ccc(OC)c3n2)cc2c1OCCNC2	11µM*
CCOC(=O)COc1ccc(C2C(C(=O)OC)=C(C)NC3=C2C(=O)c2ccccc23)cc1Cl (stereo unspecified)	-6%
Cn1ccc2c(C(=O)NCc3cccnc3)nc(-c3ccc(CO)cc3)cc21	-23%[44.1 µM]
CCS(=O)(=O)N1CCCN(C)c2ccccc21	-19%
Cc1cccc(NC(=O)Cn2c(=O)n(CC3CCC(C(=O)NCCc4ccccc4)CC3)c(=O)c3ccccc32)c1C (stereo unspecified)	i
COc1ccc(-c2ccnc3nc(-c4ccccc4OC)nn23)c(F)c1	-20%
COc1cccc([C@@H]2CCN(Cc3ccc(NC(C)=O)cc3)C[C@H]2O)c1	-7%
Cc1ccc(C)c(NC(=O)N2C[C@@H](F)C[C@H]2C(=O)N2CCCCC2)c1	12%
Cn1cc(CN2CCC(C3CCN(S(C)(=O)=O)CC3)C2)c2ccccc21 (stereo unspecified)	3.5µM*
COc1cccc(CCC(=O)N2CCCC(Nc3ccc(F)cc3)C2)c1 (stereo unspecified)	-11%
Cc1cc(C(=O)N2CCC3(CC(=O)Nc4ccccc4N3)C2)ccc1Cl (stereo unspecified)	9%
O=C1CCN(S(=O)(=O)c2ccccc2)CCCN(Cc2ccc3[nH]ccc3c2)CCN1	11µM*
